# Calls of active or inactive are those of the source. No rule for the calls is given here.
# Tested on: HIV-1 nucleocapsid protein NCp7 (binding to TG oligonucleotide)
# Experiment: HIV Nucleocapsid (AID 346);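 also: potency is for inhibitors that block NC binding and lower polarization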
# Conditions: HIV-1 NC / fluorescein-TGTGTGTG probe, fluorescence polarization
# Summary of the method: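 Fluorescence polarization binding of 100 nM HIV-1 NC to 10 nM fluorescein-labelled TG4xF oligonucleotide. Buffer was Hepes pH 7.5 with 250mM NaCl, 1uM ZnCl2, TCEP and 2-mercaptoethanol. Compounds were incubated 1 hr at room temperature before the read.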
# Potency is read from the fitted curve at half-maximal effect.
row,Compound,Potency
1,COCCNc1nc(-c2ccc(N(C)C)cc2)nc2ccccc12,> 20 µM (inactive)
2,CC(C)CN1CCCC2(CCN(C(=O)c3cc(C(F)(F)F)cc(C(F)(F)F)c3)CC2)C1,> 20 µM (inactive)
3,O=C(c1csnn1)N1CCC[C@@]2(CCN(c3ncccn3)C2)C1,> 20 µM (inactive)
4,N#Cc1cccc(-c2cc(NCc3cccnc3)ncn2)c1,> 20 µM (inactive)
5,CS(=O)(=O)N1CCC[C@@]2(CCN(Cc3ccccc3)C2)C1,> 20 µM (inactive)
6,COc1ccc2[nH]cc(CCNc3cc(-c4cccc(C#N)c4)ncn3)c2c1,> 20 µM (inactive)
7,COCC(=O)N1CCC2(CCCN(c3ccccc3)C2)CC1,> 20 µM (inactive)
8,CN(C)c1ncc2nc(-c3cccs3)c(=O)n(CCC#N)c2n1,0.319 µM (active)
9,N#Cc1ccc(CN2CC3(CCN(C(=O)c4cnccn4)CC3)C2)cc1,> 20 µM (inactive)
10,O=C(Nc1cccc(F)c1)N1CC[C@@]2(CCCN(C(=O)c3ccncc3)C2)C1,> 20 µM (inactive)
11,N#Cc1cccc(-c2nc3cnc(Oc4cccc(Cl)c4)nc3n(C3CC3)c2=O)c1,> 20 µM (inactive)
12,COc1ccc(-n2c(=O)cnc3cnc(N4CCOCC4)nc32)cc1,> 20 µM (inactive)
13,COCC(=O)N1CCC[C@@]2(CCN(c3ncccn3)C2)C1,> 20 µM (inactive)
14,O=C(c1cc(C(F)(F)F)cc(C(F)(F)F)c1)N1CCC2(CC1)CN(c1ccccn1)C2,> 20 µM (inactive)
15,O=C(c1cnccn1)N1CCC[C@@]2(CCN(c3ncccn3)C2)C1,> 20 µM (inactive)
16,COCC(=O)N1CCC[C@@]2(CCN(c3ccccc3)C2)C1,> 20 µM (inactive)
17,CN(C)c1ncc2nc(-c3cccc(C#N)c3)c(=O)n(C[C@H]3CCCO3)c2n1,> 20 µM (inactive)
18,CN1CCN(c2ncncc2-c2ccc(C(=O)N(C)C)cc2)CC1,> 20 µM (inactive)
19,O=C(c1cc(C(F)(F)F)cc(C(F)(F)F)c1)N1CCC2(CCCN(c3ccccn3)C2)CC1,> 20 µM (inactive)
20,COc1cccc(-c2nc(N(C)C)c3ccccc3n2)c1,> 20 µM (inactive)
21,O=c1c(-c2ccc(Cl)cc2)nc2cncnc2n1Cc1ccccc1,> 20 µM (inactive)
22,CN(C)C(=O)c1ccc(-c2ccc3ncnc(NC4CCNCC4)c3c2)cc1,> 20 µM (inactive)
23,CC(=O)N1CCC2(CCN(Cc3cc(C(F)(F)F)cc(C(F)(F)F)c3)CC2)CC1,> 20 µM (inactive)
24,COc1cccc(-c2nc(NCc3cnc(C)cn3)c3ccccc3n2)c1,> 20 µM (inactive)
25,N#CCCn1c(=O)cnc2cnc(OCc3ccccc3)nc21,> 20 µM (inactive)
26,COc1ccc(Oc2ncc3nc(C)c(=O)n(-c4ccccc4)c3n2)cc1,> 20 µM (inactive)

# Source: PubChem BioAssay (NCATS)
